According to PubChem BioAssay AID774 (SRMLSC, 2007):
The campaign covered roughly 65,000 compounds. About 15 (0.02%) were called active.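 The calls were made as follows: active = single-dose screening hits from any of four coupled enzyme assays that gave an IC50 when retested across doses; inconclusive = no clear call, values can overlap the other calls; inactive = the rest.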 A selection follows.

assay: inhibitors of PK/LDH coupling enzymes, profiling panel, artefact control, biochemical, MLSMR library (AID 774); conditions: coupled PK/LDH NADH assays, four targets; at 10 µM; stronger effect = higher value;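 also: the DPM-DC format reads NADH fluorescence rather than 340 nm absorbance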

inhibition, inactive:
CCOC(=O)N1CCN(C(=O)COc2ccc(Br)cc2)CC1 5%
COc1ccccc1C(=O)N1CCN=C1SCc1cccnc1 2%
Cn1c(=O)[nH]c(=O)c2c1nc(CN(Cc1ccccc1)Cc1ccccc1)n2CCN1CCOCC1 0%
CCOC(=O)c1nnn(-c2nc(OC)nc(N(C)C)n2)c1-c1ccccc1 6%
O=C(CSc1nc2ccccc2o1)N1CCN(c2ccc(Cl)cc2)CC1 3%
CCOC(=O)N1CCN(C(=O)CN(C2CCCCC2)S(C)(=O)=O)CC1 3%
O=C(C1CCN(CC2CCCCC2)CC1)N1CCCC1 17%
O=C(CS(=O)(=O)c1cn(Cc2ccc(Cl)cc2)c2ccccc12)N1CCOCC1 1%
CC1CN(c2cc(=O)n(-c3cccc(Br)c3)c(=O)[nH]2)CC(C)O1 (stereo not drawn) 2%
OC(COc1cccc(OCC(O)CN2CCCC2)c1)CN1CCCC1 (stereo not drawn) 3%
COc1ccc(C2CC(c3ccc(C)cc3)Nc3nc(N)nn32)cc1 (stereo not drawn) 1%
CCOc1ccc(-c2nnn(CC(=O)N3CCN(c4ccc(F)cc4)CC3)n2)cc1OCC 1%
COc1ccccc1Cc1nc(-c2ccc(C)cc2)no1 1%
Cc1cc(=O)[nH]c(=S)[nH]1 0%
COc1ccccc1C1/C(=C(/O)c2ccc(OC(C)C)cc2)C(=O)C(=O)N1c1cc(C)on1 (stereo not drawn) 5%
OCCCNC(c1ccccc1)c1ccc(O)cc1 (stereo not drawn) 6%
Cc1cc(C(F)(F)F)nn1CC(=O)N1CCCC1 2%
CCOC(=O)Cn1c(SC)nc2sc3c(c2c1=O)CC(C)(C)OC3 4%
COCCNC(=O)c1ccccc1-c1nc(-c2ccccc2Cl)no1 4%
Cc1nc(CNS(=O)(=O)c2cccnc2)cs1 5%
Cc1cc(C)nc(N(C#N)CC(=O)Nc2ccccc2)n1 7%
COc1ccc(-c2noc(CN(C)S(=O)(=O)c3ccc(C)cc3)n2)cc1 6%
CN1CCN(S(=O)(=O)c2ccc(NC(=O)c3ccco3)cc2)CC1 2%
CCOc1ccc(CN(Cc2ccco2)C(c2cccs2)c2nnnn2C(C)(C)C)cc1 (stereo not drawn) 1%
CCOC(=O)c1ccc(N2C(=O)CC(N3CC(C)OC(C)C3)C2=O)cc1 (stereo not drawn) 3%
CC(=O)Nc1ccc(S(=O)(=O)N2CCN(C3CCCCCCC3)CC2)cc1 6%
CC(C)(C)c1ccc(C(=O)NCCC(=O)NCc2ccco2)cc1 6%
CCSC1(SCC)N=C(N)C2(C#N)C(c3ccccc3)NC(C)=CC12C#N (stereo not drawn) 1%
COc1ccccc1-n1nnnc1S(=O)(=O)Cc1ccc(Cl)cc1 5%
Cc1noc(C)c1S(=O)(=O)N(CC(=O)Nc1ccc2c(c1)OCCO2)c1ccc(C(C)C)cc1 8%
CCCCOC(=O)c1[nH]c(C)c(C(=O)OC)c1C 1%
CC(Oc1ccc(Cl)cc1)C(=O)Nc1ncccn1 (stereo not drawn) 5%
Cc1noc(C)c1CSc1nc2cc(S(=O)(=O)N3CCOCC3)ccc2o1 4%
O=C1CCC(=O)N1CCOP1(=O)COc2ccccc2OC1 4%
O=C(NCc1ccc2c(c1)OCO2)c1cc2c(s1)CS(=O)(=O)C2 6%
CCCOP(=O)(c1ccc(N(C)C)cc1)C(O)c1cc(OC)c(OC)c(OC)c1 (stereo not drawn) 2%
CSc1nc(C)nc2c1c(=O)n(C)c(=O)n2C 5%
Cc1nc(NCc2ccccc2)c(C(N)=O)c2c1COC(C)(C)C2 11%
CCN(CC)CCNC(=O)C1c2ccccc2C(=O)N(C)C1c1cn(C)c2ccccc12 (stereo not drawn) 6%
CCOc1cc(C(=O)N2CCc3cc(OC)c(OC)cc3C2)ccc1OC(F)F 7%
Cc1cc(N2CCCC2)n2nc(C)c(-c3ccccc3)c2n1 8%
CSCCC(NC(N)=O)C(=O)N(C)CC(=O)Nc1ccc(C)cc1 (stereo not drawn) 8%
CC(NCCO)C(=O)C12CC3CC(CC(C3)C1)C2 (stereo not drawn) 4%
O=P(O)(CP(=O)(c1ccccc1)c1ccccc1)c1ccccc1 6%
COC(=O)c1cc(NC(=O)CN2CCC(C(N)=O)(N3CCCCC3)CC2)cc(C(=O)OC)c1 4%
ON=C1/C(=N\O)CC2(C/C1=N/O)OCCO2 2%
CCc1ccccc1NC(=O)CSc1nnc([C@@H](NC(=O)OC(C)(C)C)C(C)CC)o1 (stereo partly drawn) 5%
COc1ccc(-n2ncc3c(N4CCc5ccccc54)ncnc32)cc1 6%
CCOc1ccc(S(=O)(=O)N(CC(=O)O)c2ccccc2)cc1 1%
CCOc1cccc(NC(=O)CC#N)c1 6%
COC(=O)c1sccc1NC(=O)c1csc2c1CCCC2 5%
CCOC(=O)CNC(=O)CSc1nnc(COc2ccc(Cl)cc2)n1CC 8%
N#Cc1ccc(OCCN2C(=O)NC3(CCSC3)C2=O)cc1 (stereo not drawn) 14%
CS(=O)(=O)N(Cc1nc2sc3c(c2c(=O)[nH]1)CCCC3)C1CCCCC1 3%
CCn1nc(NC(=O)c2ccco2)c2cc3ccc(C)cc3nc21 9%
N#CC(C(=O)c1ccc(S(=O)(=O)N2CCCCCC2)cc1)c1nc2ccccc2[nH]1 (stereo not drawn) 8%
CC(=O)N(Cc1cccs1)C1CCOC(C)(C)C1 (stereo not drawn) 5%
CCn1c(NCCc2ccc(OC)c(OC)c2)nc2c1c(=O)n(C)c(=O)n2C 7%
Nc1nc(SCCOc2ccccc2)n[nH]1 1%
N#C/C=C\Oc1ccc(Cl)cc1N 7%
Cc1nnc(NC(=O)CSc2nccn2-c2cccc(C)c2C)s1 5%
O=C(NCc1ccco1)c1cc2sccc2n1Cc1ccc(F)cc1 5%
CCOc1ccc(-c2cn(S(=O)(=O)c3cccc4nsnc34)nc2N)cc1 5%
O=C(CCn1c(=O)[nH]c2ccccc2c1=O)NCCCN1CCN(c2cccc(Cl)c2)CC1 1%
CC1=CC(C)(C)N(C(=O)CSc2nccn2C)c2cc(C)ccc21 0%
O=C(O)CCSc1nnc(-c2ccccc2)n1-c1ccccc1 4%
CSc1nnc(CNC(=O)c2ccccc2)n1-c1ccc(F)cc1 0%
CC(NC(=O)Nc1ccccc1)c1ccccc1 (stereo not drawn) 10%
CC(=O)c1cc(C#N)c(SCC(=O)C(C)(C)C)nc1C 1%
COc1cccc(NC(=O)Nc2nnc(N3CCCCC3C)s2)c1 (stereo not drawn) 7%
CCCn1cc(SCC(N)=O)c2ccccc21 1%
COc1ccc(S(=O)(=O)N2CCC(C(=O)N3CCc4ccccc4C3)CC2)cc1OC 2%
CCOC(=O)N1CCC(O)(c2cc(C)c(C)cc2C)CC1 3%
O=C(CNS(=O)(=O)c1ccc(Br)s1)NCc1ccc2c(c1)OCO2 5%
CC(C)[C@H](NC(=O)Nc1ccc(S(N)(=O)=O)cc1)C(=O)O 2%
C/C(N)=C(\C#N)C(=O)NCCc1ccccn1 5%
O=C(Cn1c(=O)sc2ccccc21)Nc1nc2c(s1)CCCC2 5%
c1ccc2c(c1)OCC(c1nn3cnnc3s1)O2 (stereo not drawn) 3%
COc1cccc(-c2cc3nc4c(c(N5CCC6(CC5)OCCO6)n3n2)CCCC4)c1 4%
C=CCc1cccc2cc(C(=O)N3CCN(C(=O)OCC)CC3)c(=O)oc12 4%
CCOC(=O)CC1C(=O)NCCN1C(=O)COc1ccc(Br)cc1C (stereo not drawn) 4%
Cc1nn(-c2ccccc2)c2[nH]c(C(F)(F)F)cc(=O)c12 3%
O=[n+]1c2c(n([O-])c3cc(Br)ccc31)CCC2 5%
CC(C)CCNc1nc(N2CCCC2)c2c(c1C#N)CCN(C)C2 7%
COc1ccc(N2C(=O)CCC(C(=O)Nc3ccccn3)C2c2ccc(OC)c(OC)c2)cc1 (stereo not drawn) 2%
Cc1ccc(S(=O)(=O)c2nc(NCCCn3ccnc3)sc2Cl)cc1 6%
COc1ccc(N(CC(=O)NC(C)(C)C)C(=O)c2ccco2)cc1 1%
CCOC(=O)c1[nH]c2ccccc2c1N=C(C)N(CC)CC 4%
COc1cccc2c(C)c(C(=O)O)[nH]c12 14%
COCCCNC(=O)c1c(F)c(F)c(F)c(F)c1F 5%
O=C(CCn1c(=O)oc2ccccc21)Nc1ccon1 5%
COc1cc(C2C(C(=O)Nc3ccc(F)cc3)=C(C)Nc3nc(CCCO)nn32)cc(OC)c1OC (stereo not drawn) 9%
OCCCN1c2ccccc2Nc2nnc(-c3ccccc3)cc21 2%
C=C1c2cc(CC)ccc2NC(=O)N1c1ccc(C)cc1 4%
CCc1nnc(NC(=O)CCC(=O)O)s1 1%
COc1cc(-c2nnc(Cn3cc(C(F)(F)F)ccc3=O)o2)cc(OC)c1OC 4%
CCOP1(=O)C=C(C(C)(C)C)OC1c1ccc(F)cc1 (stereo not drawn) 5%
CCN(CC)C(=O)CSc1nnc(-c2ccc(S(=O)(=O)NCc3ccccc3Cl)cc2)o1 6%
CCc1c(C)n([O-])c2c([n+]1=O)CCCCC2 4%
Cc1noc(NS(=O)(=O)c2ccc(N3CC(O)=C(c4ccccc4)C3=N)cc2)c1C 4%
Cn1c(NC(=O)c2ccc3c(c2)OCO3)cc(=O)n(C)c1=O 7%
COC(=O)Cc1c(C)c2ccc(OCC(=O)NCc3ccc4c(c3)OCO4)cc2oc1=O 10%
O=C(CSc1nc2ncccc2[nH]1)Nc1ccc2c(c1)OCCO2 1%
